Rows were chosen to be rich in hits. Some 11% of all compounds tested hit in one or more screens of this group.
Sm TGR block: qHTS Assay for the Inhibitors of Schistosoma Mansoni Peroxiredoxins; purified TGR, DTNB reduction, TNB absorbance 405 nm; Potency, µM (series often up to 114 µM), without a hit: at the top dose activity change, negative = inhibition, most hits filed as inhibitors; Schistosoma mansoni thioredoxin glutathione reductase (TGR), Q962Y6; 360,000 compounds, 3% hits; note: % is set by controls: 0 for no effect and ±100 for the full control effect; nearly all actives have a fitted effect of over 60% in size
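Kinetic colorimetric format: TGR-catalysed, NADPH-driven DTNB reduction monitored via TNB absorbance. Enzyme dispensed at 20 nM; compound exposure 15 min at room temperature before reaction start.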
Pf growth 96h: Primary qHTS for delayed death inhibitors of the malarial parasite plastid, 96 hour incubation; P. falciparum luciferase reporter growth, 96 h; Potency, µM (series often up to 28.7 µM), inactives show at the top dose activity change, negative = inhibition, usual class: inhibitors; 320,000 compounds, 6.9% hits; AID 504834, 2011; note: % is set by controls: 0 for no effect and ±100 for the full control effect
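Parasite growth measured via integrated firefly luciferase reporter in P. falciparum. Infected erythrocytes at 2% hematocrit, 0.05% parasitemia final were treated 96 hours at 37 C under 5% CO2, and luminescence was read.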
AMA1-RON2 inh: qHTS for Inhibitors of AMA1-RON; Towards Development of Antimalarial Drug Lead: Primary Screen; Plasmodium falciparum AMA1 (3D7) - RON2 peptide interaction; AlphaScreen AMA1-biotinylated RON2 peptide binding; Potency, µM (doses to about 58.2 µM), for the others: at the highest dose activity change, negative = inhibition, most hits filed as inhibitors; 360,000 compounds, 0.2% hits; AID 720542, 2013;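 note: 0% = vehicle wells and -100% = peptide control; nearly all actives have a fitted effect of over 45% in size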
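AMA1 (3D7) with his tag at 25 nM final met compounds first, then biotinylated RON2 peptide at 25 nM; detection used donor plus acceptor beads, 10 µg/mL apiece, read by AlphaScreen after 30 min at room temperature.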
NS1 function inh: qHTS Assay for Inhibitors of Influenza NS1 Protein Function. Potency, µM (top dose mostly 46.1 µM), for inactives: at the top dose activity, positive = more growth. 270,000 compounds, 0.4% hits. AID 2326, 2010; calls by dose curve; note: actives are rising curves; nearly all actives have a fitted effect of over 50% in size
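In this qHTS, NS1 from influenza A is expressed in budding yeast, where it slows growth. Cells are switched from glucose to 2% galactose medium (pH 6.0, -URA), treated with compound, and growth recovery is read at OD600.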
Pf growth 48h: Primary qHTS for delayed death inhibitors of the malarial parasite plastid, 48 hour incubation; 310,000 compounds, 5.9% hits; Potency, µM (top dose mostly 28.7 µM), without a hit: at the top dose activity change, negative = inhibition, hits mostly inhibitors; P. falciparum luciferase growth in erythrocytes, 48 h; note: % is set by controls: 0 for no effect and ±100 for the full control effect
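First compound was added to culture medium, then infected red cells at 0.1% parasitemia and 2% hematocrit (final). After incubation at 37 C under 5% CO2, luciferase detection reagent was dispensed and light output recorded.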
Active calls of the source: *; u = inconclusive; x = no result given; [ ] = another dose, or the depositor's remark. Unless noted, calls come from the whole dose curve; as a rule, active = well fitted curve in the direction sought with a large enough effect; inconclusive = small, poorly fitted or top-dose-only effect, or another doubt; inactive = no such curve, though single readings can be large; an effect the other way counts as inactive or inconclusive. Potency is the fitted concentration of half-maximal effect.

SMILES	Sm TGR block	Pf growth 96h	AMA1-RON2 inh	NS1 function inh	Pf growth 48h
CCN(CC)S(=O)(=O)c1ccc(C(=O)Nc2ccc3c(c2)OCCO3)cc1	u	u	0%	-6%	6.6µM*
CCOC(=O)c1c(NC(C)=O)sc2c(OCC(O)CN(CC)CC)c(Br)ccc12 (stereo not given)	-32%	7.4µM*	2%	x	-21%
O=C(COc1ccccc1)Nc1nc(-c2cccnc2)cs1	-1%	u	2%	x	u
CCCCn1c(C)cc2c(c1=O)C1O[C@](c3ccc(OC)cc3)(Cc3cc(OC)c(OC)cc31)O2	u	1.5µM*	x	10%	u
CCOC(=O)c1ccc(NC(=O)CSc2nnc(CNc3ccc(OC)cc3)n2C)cc1	u	2%[5.75 µM]	0%	-7%	6.6µM*
Cc1cnc(NC(=O)c2cc(-c3ccccc3)nn2-c2ccccc2)s1	x	x	-6%	x	x
Cc1cccc(/C=C(\C#N)C(=O)Nc2ccccn2)c1	8%	-1%	0%	-3%	13%
CC(C)CN1C(=O)c2ccc(NC(=O)c3ccco3)cc2C1=O	15%	u	4%	-35%	-8%
COc1cc(/C=C/CNC[C@H]2O[C@@H](n3ccc(N)nc3=O)[C@H](O)[C@@H]2O)ccc1O	x	x	23%	x	x
O=C(CCn1cnnn1)NC1CCCN(Cc2ccccc2F)C1 (stereo not given)	2%	13µM*	-9%	0%	10%
CC(C)(C)OC(=O)N1C(=O)[C@](OC(=O)c2ccccc2)(c2ccccc2)c2cccc(F)c21	x	x	-7%	x	x
NC(=O)CCc1nc2cc(C(F)(F)F)ccc2n(Cc2ccccc2)c1=O	5%	-7%	7%	-8%	-5%
COC(=O)c1ccccc1NC(=O)/C=C/c1ccco1	40µM*	-24%	-27%	-13%	u
Cc1cccc(NC(=O)CSc2cn[nH]n2)c1	2%	3%	2%	28%	1%
COc1cc2[nH]c3c(N4CCN(c5ccccn5)CC4)ncnc3c2cc1OC	-29%	15µM*	-9%	-35%	9.3µM*
COC(=O)C1=C(c2ccc(C(C)=O)cc2)C[C@@H]2CC[C@H]1N2C(=O)N1CCC(O)(c2ccc(Cl)cc2)CC1	-4%	u	-3%	x	10µM*
Cc1ccc(-c2[nH]c3ccccc3c2SCCNC(=O)c2ccc(S(=O)(=O)N3CCOCC3)cc2)cc1	8%	8.3µM*	-4%	-12%	u
Cc1nn(C)cc1S(=O)(=O)N1CCN(c2ccccc2)CC1	-1%	37%	-1%	u	4%
O=C(CNC(=O)c1ccc(-c2ccccc2)cc1)Nc1ccc(S(=O)(=O)Nc2ncccn2)cc1	3%	34%	-1%	2%	42%
O=C1CC(C(=O)N2CCC(N3CCC(C(=O)NC4CC4)CC3)CC2)c2ccccc21 (stereo not given)	40µM*	u	-2%	11%	u
O=c1[nH]c(C2CCN(S(=O)(=O)c3ccc4c(c3)OCCO4)CC2)nc2c1nnn2Cc1cccc(F)c1	-4%	-5%	-17%	22%	u
COc1ccc(-c2cc3ccc(OC)cc3cn2)cc1	16µM*	180%	5%	x	127%
COc1ccc(CCNC(=O)C/C(C)=N/NC(=O)C(c2ccccc2)c2ccccc2)cc1OC	-11%	u	46%	-6%	-3%
CCC(C)(C)n1nnnc1C(c1ccc(OC)c(OC)c1)N1CCN(c2ccccc2)CC1 (stereo not given)	50µM*	26%	-7%	-7%	u
CCCN1CC=C2C(C#N)=C(N)C(C#N)(C#N)C(c3cccc(OC)c3OC)C2C1 (stereo not given)	u	x	12%	10%	u
SMILES	Sm TGR block	Pf growth 96h	AMA1-RON2 inh	NS1 function inh	Pf growth 48h
Cc1cc(C)cc(Oc2ccc(N)cc2)c1	-1%	12µM*	-14%	13%	27%
Cc1cc(=O)[nH]c(N/N=C/c2cccc([N+](=O)[O-])c2)n1	-20%	300%	x	7%	26%
S=c1[nH]nc(-c2cccnc2)n1/N=C/C=C/c1ccco1	x	22%	31%	8%	-9%
O=C(OCc1ccccc1)c1cccnc1	x	15µM*	x	x	u
CCOc1ccc(C2c3[nH]c4ccccc4c3CCN2C(=O)Cc2cccc(OCC)c2OCC)cc1 (stereo not given)	-11%	x	x	x	x
CC(C)NC(=O)COc1ccc(S(=O)(=O)N2CCCC2)cc1	0%	1.5µM*	-7%	-7%	-16%
CCCCCCSc1cccc(-c2nc3ccc(C)cn3c2NC2CCCCC2)c1	-6%	5.2µM*	-2%	x	9.3µM*
O=C(CCS(=O)(=O)c1ccc(Br)cc1)Nc1cc(F)ccc1F	13µM*	u	-4%	-13%	1%
NC(=O)c1ccc(-n2c(CCC(=O)O)ccc2-c2cccs2)cc1	2µM*	u	-7%	x	24%
CCOc1ccc(/C(O)=C2/C(=O)C(=O)N(CCN(CC)CC)C2c2cccs2)cc1 (stereo not given)	22µM*	30%	1%	-6%	33%
CCS(=O)(=O)Nc1cccc(C2=NN(S(=O)(=O)CC)C(c3cccs3)C2)c1 (stereo not given)	-10%	13µM*	0%	1%	u
Cc1ccc(NC(=O)COc2ccc(N(C)S(=O)(=O)c3ccc(F)cc3)cc2)cc1	-10%	10µM*	-10%	x	u
C=CCOc1ccc(/C=N/O)cc1Cl	-10%	3.3µM*	-9%	-1%	40%
CCOc1ccc(-c2cc(C(=O)NCc3ccc(OC)cc3)c3c(-c4ccc(F)cc4)[nH]nc3n2)cc1	7%	x	x	x	x
COc1ccc(CNC(=O)[C@H](C)NC(=O)C2CCN(C(=O)[C@@H](N)Cc3ccccc3)CC2)cc1	-16%	0%	18%	-1%	3%
COC(=O)C1=C(c2ccc(F)cc2OCc2ccccc2)C[C@@H]2CC[C@H]1N2C	-4%	u	-3%	x	u
C/C(CCc1oc2c(Br)cc(Br)cc2c1-c1ccc(C)o1)=N\O	16µM*	-8%	3.8µM*	-3%	u
O=C(C1CC1)N1c2ccccc2Sc2ccccc21	u	26%	6%	-6%	12µM*
O=C(c1ccc(F)c(S(=O)(=O)N2CCOCC2)c1)N1CCN(c2ccc(F)cc2)CC1	-8%	6.6µM*	-4%	x	u
O=C(O)NCC1CCCCC1 (tested in a mixture with another compound)	x	x	x	-5%	x
CCSc1nnc(-c2ccncc2)o1	6%	75%	-1%	2%	11%
CC(C)(C)c1ccc(S(=O)(=O)N2CCN(C3CCCC3)CC2)cc1	-1%	12%	-3%	-4%	u
O=C1CC(N2CCN(S(=O)(=O)c3ccccc3F)CC2)C(=O)N1c1ccccc1F (stereo not given)	x	x	32µM*	x	x
CCC(C)[C@@H](N)C(=O)N/N=C/c1ccc2ncccc2c1 (stereo not given in full)	1%	12µM*	45%	5%	u
CS(=O)(=O)Nc1cccc(C2=NN(C(=O)c3ccccc3)C(c3cccs3)C2)c1 (stereo not given)	9%	26%	-11%	3%	13µM*
O=C(/C=C/c1ccc(F)cc1)Nc1cc(S(=O)(=O)N2CCOCC2)ccc1N1CCOCC1	x	x	6%	x	x

From PubChem
